# From PubChem BioAssay (NCATS)
# Values without a mark were called inactive. No rule for the calls is given here.
# System: HIV-1 nucleocapsid protein NCp7 (binding to TG oligonucleotide)
# Experiment: HIV Nucleocapsid (AID 346);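 also: potency is for inhibitors that block NC binding and lower polarization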
# Settings: HIV-1 NC / fluorescein-TGTGTGTG probe, fluorescence polarization
# Procedure, shortened: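 Reagents dispensed (10 nM TG4xF, 100 nM HIV-1 NC), plates spun, compounds pin-transferred, then incubated 1 hr at room temperature before FP imaging. Buffer: Hepes pH 7.5, 250mM NaCl, 1uM ZnCl2, 100 uM TCEP, 5 mM 2-mercaptoethanol.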
# Potency is read from the fitted curve at half-maximal effect.
row,SMILES,Potency
1,Cc1noc(C)c1-c1cc(NCCN2CCOCC2)ncn1,> 20 µM
2,COCCNc1nc(-c2ccc(N(C)C)cc2)nc2ccccc12,> 20 µM
3,Clc1ccccc1-c1cc(NCCN2CCOCC2)ncn1,> 20 µM
4,CC(=O)N1CCC2(CCCN(C(=O)Nc3cccc(F)c3)C2)CC1,> 20 µM
5,COc1ccc(C(=O)N2CCC3(CC2)CN(c2ccncc2)C3)cc1,> 20 µM
6,CC(=O)NCCNc1ncnc2ccc(-c3ccccc3C#N)cc12,> 20 µM
7,O=C(Nc1cccc(F)c1)N1CCCC2(CCNCC2)C1,> 4 µM
8,Cc1noc(C)c1-c1cncnc1NCc1ccccc1,> 20 µM
9,O=S(=O)(c1ccccc1)N1CCC[C@@]2(CCN(C(c3ccccc3)c3ccccc3)C2)C1,> 20 µM
10,CCNc1ncc2nc(-c3ccc(Cl)cc3)c(=O)n(Cc3ccc(F)cc3)c2n1,14 µM
11,COc1ccc(NC(=O)N2CC3(CCN(C(=O)c4c(C)noc4C)CC3)C2)cc1,> 20 µM
12,COc1ccccc1CNc1ncnc2ccc(-c3ccc(C(=O)N(C)C)cc3)cc12,> 20 µM
13,O=c1c(-c2ccc(F)cc2)nc2cnc(Oc3cccc(Cl)c3)nc2n1C[C@H]1CCCO1,> 20 µM
14,COCCn1c(=O)c(-c2ccc(F)cc2)nc2cnc(Oc3ccccc3)nc21,> 20 µM
15,N#CCCn1c(=O)c(-c2ccc(Cl)cc2)nc2cnc(Nc3ccccc3)nc21,> 20 µM
16,COCCn1c(=O)c(C)nc2cnc(Nc3cccc(OC)c3)nc21,> 20 µM
17,Cn1cccc1C(=O)N1CCC2(CCCN(Cc3ccncc3)C2)CC1,> 20 µM
18,COc1ccc(Oc2ncc3nc(C)c(=O)n(Cc4ccc(F)cc4)c3n2)cc1,> 20 µM
19,N#Cc1cccc(-c2ccc3ncnc(NCc4cccs4)c3c2)c1,> 20 µM
20,COc1ccc(-n2c(=O)c(-c3ccccc3)nc3cnc(N4CCOCC4)nc32)cc1,> 20 µM

row,SMILES,Potency
1,O=c1c(-c2cccs2)nc2cnc(Oc3cccc(Cl)c3)nc2n1C1CC1,> 20 µM
2,CCNc1ncc2nc(CCc3ccccc3)c(=O)n(CCC#N)c2n1,> 20 µM
3,CN(C)Cc1ccccc1-c1nccc(NC2CC2)n1,> 20 µM
4,O=c1c(-c2cccs2)nc2cnc(N3CCNCC3)nc2n1Cc1cccs1,> 20 µM
5,COc1ccccc1-c1ccc2ncnc(NC3CC3)c2c1,> 20 µM
6,CCNc1ncc2nc(-c3cc(F)cc(F)c3)c(=O)n(Cc3ccc(F)cc3)c2n1,> 4 µM
7,COCCNc1nc(-c2ccccc2OC)nc2ccccc12,> 20 µM
8,O=c1cnc2cnc(Nc3ccccc3)nc2n1CCc1ccccc1,> 20 µM
9,COCCn1c(=O)c(-c2cccs2)nc2cnc(Oc3ccc(OC)cc3)nc21,> 20 µM
10,COc1ccccc1-c1cc(NCc2cccnc2)ncn1,> 20 µM
11,CN(C)Cc1ccccc1-c1cncnc1NCc1ccccc1,> 20 µM
12,CN1CCCC2(CCN(C(=O)c3cc(C(F)(F)F)cc(C(F)(F)F)c3)CC2)C1,> 20 µM
13,COC(=O)N1CCC2(CC1)CCN(c1ccccn1)CC2,> 20 µM
14,COc1ccc(-n2c(=O)c(C)nc3cnc(Nc4ccccc4)nc32)cc1,> 20 µM
15,COc1cccc(-c2nc(N(C)Cc3ccco3)c3ccccc3n2)c1,> 20 µM
16,O=c1c(-c2ccc(Cl)cc2)nc2cnc(N3CCNCC3)nc2n1CCc1ccccc1,> 20 µM
17,CN1CCN(c2ncc3nc(-c4ccc(Cl)cc4)c(=O)n(C)c3n2)CC1,> 20 µM
18,O=c1c(-c2ccccc2)nc2cnc(Oc3ccccc3)nc2n1C1CC1,> 20 µM
19,COCCn1c(=O)c(-c2cccs2)nc2cnc(Oc3cccc(Cl)c3)nc21,> 20 µM
20,COc1ccccc1CN1CCCC2(CCN(C(C)=O)CC2)C1,> 20 µM
